Data from PubChem BioAssay (Tox21).
Results filed as inconclusive are left out. Calls of active or inactive are those of the source. The call rests on the fitted dose curve; in most records, active means well fitted cell-killing curve with a large enough effect in the repeat runs; inconclusive means weak or mixed curves, or effect the other way; inactive means flat fitted curve, though single readings scatter.

test: qHTS RealTime-Glo MT Cell Viability Assay in HEK293 cells - 24 hour (AID 1224886); settings: RealTime-Glo luminescence; series mostly up to 76.8 µM; further: top concentration of the series differs between compounds; nearly all actives have a fitted effect of over 50% in size
From the text: National Center for Advancing Translational Sciences [NCATS]
NIH Chemical Genomics Center [NCGC]
U.S. Environmental Protection Agency [EPA]
National Institutes of Environmental Health Sciences [NIEHS]
National Toxicology Program [NTP]
U.S. Food and Drug Administration [FDA]
Measure of cell viability is critical in the cell-base assay. Analysis of cell viability is necessary for the characterization of cell responses to cytotoxic drugs and environmental stress. A RealTime-Glo MT Cell Viability Assay to monitor cell viability in real time of continues cell culture during 40 hours of compound treatment was used to screen Tox21 10K library compounds in Hek293 cells. The RealTime-Glo MT Cell Viability Assay is a nonlytic, homogeneous, bioluminescent method to measure cell viability in real time using a simple, plate-based method. The assay involves adding NanoLuc luciferase and a cell-permeant prosubstrate to cells in culture. Viable cells reduce the proprietary prosubstrate to generate a substrate for NanoLuc luciferase. This substrate diffuses from cells into the surrounding culture medium, where it is rapidly used by the NanoLuc Enzyme to produce a luminescent signal. The signal correlates with the number of viable cells, making the assay well suited for cytotoxicity studies.
Tox21 Assay Protocol Summary:
The mixture of Hek293 cell suspension and reagents were dispensed at 600cells/6 ul/well in 1536-well tissue culture treated black solid bottom plates using a Multidrop dispenser. After the assay plates were incubated at a 37 C/5% CO2 incubator for 5 hours, 23 nL of compounds dissolved in DMSO, positive and negative controls was transferred to the assay plate by a pintool work station. The plates were incubated at 37 C for 40 hours. The luminescence intensity were measured at 0h, 8h, 16h, 24h, 32h and 40h time points using ViewLux plate reader during compound treatment.
On the % scale 0 is the no-effect control and ±100 the full control effect.

Row | SMILES | outcome | activity change, negative = cytotoxicity
1 | CCCCCCCCCCCCCCBr | inactive | –
2 | CC1(C)S[C@@H]2[C@H](NC(=O)Cc3ccccc3)C(=O)N2[C@H]1C(=O)O (tested in a mixture with another compound) | inactive | –
3 | CCCCC(CC)CCC(CC(C)C)OS(=O)(=O)O (stereo not given) | inactive | –
4 | CCOC(=O)CC(C(C)=O)C(C)=O | inactive | –
5 | CC(C)C(C)C | inactive | –
6 | CC/C=C\CCCCCCCCCCOC(C)=O | inactive | –
7 | CCCCCCCCCCCCCCCCN(C)C | – | 5.99% [at 6.97 µM] (inactive)
8 | CCCCN(CCCC)CCCCCCN(CCCC)CCCC | inactive | –
9 | CC1(C)C(=O)C(C)(C)C1=O | inactive | –
10 | OCCC(F)(F)C(F)(F)C(F)(F)C(F)(F)C(F)(F)C(F)(F)F | inactive | –
11 | Cc1cc(O)c(Cl)cc1C | inactive | –
12 | Cc1cc(C)c(C)c(C)c1 | inactive | –
13 | c1coc(Cn2cccc2)c1 | inactive | –
14 | C[Si](C)(C)O[Si](O)(O)O | inactive | –
15 | CC(O)CCCCn1c(=O)c2c(ncn2C)n(C)c1=O (stereo not given) | inactive | –
16 | NNC(=O)CCCCC(=O)NN | inactive | –
17 | O=Cc1ccc(C(=O)O)cc1 | inactive | –
18 | C[n+]1ccccc1/C=N/O | inactive | –
19 | CCC(=O)OCCOc1ccccc1 | inactive | –
20 | COC(=O)c1cc(Cl)c(NC(C)=O)cc1OC | inactive | –

Row | SMILES | outcome | activity change, negative = cytotoxicity
21 | COC(=O)c1ccc(C(=O)O)cc1 | inactive | –
22 | N=C(N)N1CCc2ccccc2C1 | – | 2.27% [at 6.97 µM] (inactive)
23 | C=CCN(CC=C)CC=C | inactive | –
24 | CC(C)(C)C(=O)CCc1ccc(Cl)cc1 | inactive | –
25 | C=CC(=O)OCCOCCOCC | inactive | –
26 | C[C@@H]1NC(=O)[C@@H](N)CNC(=O)[C@H](C2CCNC(N)=N2)NC(=O)/C(=C/NC(N)=O)NC(=O)[C@H](CNC(=O)C[C@@H](N)CCCN)NC1=O (stereo not given in full) | – | 0.653% [at 0.29 µM] (inactive)
27 | C=CCN1CCc2nc(N)sc2CC1 | inactive | –
28 | CC(C)(C)OC(=O)c1ccccc1C(=O)O | inactive | –
29 | CCCC[O][Al]([O]CCCC)[O]CCCC | inactive | –
30 | O=S(=O)(O)c1ccc(Cl)cc1 | inactive | –
31 | CCOC(=O)[C@H](CCc1ccccc1)N[C@H]1CS[C@H](c2cccs2)CN(CC(=O)O)C1=O | inactive | –
32 | CN1C(CCl)Nc2cc(Cl)c(S(N)(=O)=O)cc2S1(=O)=O (stereo not given) | inactive | –
33 | Cc1ccc(N)nc1 | inactive | –
34 | BrCCOc1ccccc1 | inactive | –
35 | CCCCCCCCCCCCCCCC(=O)OC | – | -2.1% [at 15.8 µM] (inactive)
36 | Nc1ccc(C(=O)NCC(=O)O)cc1 | inactive | –
37 | COc1cnc(NS(=O)(=O)c2ccc(N)cc2)nc1 | inactive | –
38 | C/C=C/C(=O)CCCC | inactive | –
39 | CC[N+](C)(CC)CC | inactive | –
40 | CCCCCCCCS(=O)(=O)O | inactive | –
